Screening data as filed in PubChem.
UBC9 SUMO inh = inhibitors of human SUMOylation (UBC9); HTRF SUMOylation assay, SAE1/SAE2 + UBC9, in vitro; hit rate 0.36% among 290,000; AID 2006; inhibition, % at 35 µM; P63279; in the data active = inhibition above about 50%, passing the limit was not always enough
Target sequence (P63279 whole entry, looked up): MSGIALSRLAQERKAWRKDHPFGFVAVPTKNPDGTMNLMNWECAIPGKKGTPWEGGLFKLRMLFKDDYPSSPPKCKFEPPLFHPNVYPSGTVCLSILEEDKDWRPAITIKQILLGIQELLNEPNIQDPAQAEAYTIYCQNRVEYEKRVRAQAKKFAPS
PfM18AAP inh = blocks P. falciparum M18 aspartyl aminopeptidase; recombinant PfM18AAP, H-Glu-NHMec fluorogenic cleavage; inhibition, % at 7.35 µM; hit rate 1.2% among 290,000; AID 1822;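 active = inhibition above the campaign mean inhibition over all tested compounds plus 3 SD, cut at about 28% in these data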;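 also: 0% = plate median of test compound wells and 100% = 2 mM ZnCl2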
G6PDH CS = counter-screen for G6PDH assay hits: L. mesenteroides G6PDH inhibition; inhibition, % at 5 µM; AID 1020; hit rate 0.12% among 200,000; Purified L. mesenteroides G6PDH, diaphorase/resazurin coupled fluorescence, 45 min; in the data active = inhibition above about 50%
PHOSPHO1 block = blocks human PHOSPHO1 phosphatase activity; Q8TCT1; recombinant PHOSPHO1, absorbance phosphatase assay; inhibition, % at 13.3 µM; hit rate 1.1% among 290,000; in the data active = inhibition above about 60%
Target sequence (Q8TCT1 whole entry, looked up): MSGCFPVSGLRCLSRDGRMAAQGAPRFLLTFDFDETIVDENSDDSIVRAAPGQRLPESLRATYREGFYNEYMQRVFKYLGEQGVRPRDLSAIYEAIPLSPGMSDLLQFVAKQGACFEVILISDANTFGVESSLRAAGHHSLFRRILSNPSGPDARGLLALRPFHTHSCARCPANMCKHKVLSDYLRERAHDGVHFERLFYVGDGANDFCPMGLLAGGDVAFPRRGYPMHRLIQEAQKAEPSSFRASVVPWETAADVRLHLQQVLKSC
p97 inhibitor = blocks human p97 ATPase activity; AID 1481; inhibition, % at 8 µM; P55072; hit rate 0.42% among 220,000; recombinant p97 ATPase, Kinase-Glo ATP luminescence, 3 h; in the data active = inhibition above about 15%;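 also: 0% = DMSO vehicle and 100% = wells lacking enzyme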
HDAC3 inh = inhibitors of human histone deacetylase 3; O15379; recombinant HDAC3, fluorogenic peptide/trypsin coupled, fluorescence; inhibition, % at 8.3 µM; hit rate 0.15% among 320,000; AID 2718; in the data active = inhibition above about 26%, passing the limit was not always enough
Numbers without * were called inactive; u = inconclusive; x = not tested or not shown. Sampled rows, rich in hits. Any-hit rate of the full collection: about 2.5%.

SMILES	UBC9 SUMO inh	PfM18AAP inh	G6PDH CS	PHOSPHO1 block	p97 inhibitor	HDAC3 inh
CCCOC(=O)c1c(-c2ccc(C)cc2C)csc1NC(=O)C1C2CCC(O2)C1C(=O)O (configuration not stated)	23.1	29.6*	7.6	-5.0	-1.3	5.7
COc1cc(C2C(C(=O)c3ccc(C)o3)=C(O)C(=O)N2c2cc(C)on2)ccc1O (configuration not stated)	7.0	28.4*	7.2	28.5	-1.1	6.1
O=C(CCCCCNC(=S)Nc1ccccc1)C[N+](=O)[O-]	0.2	-3.3	2.7	-26.7	5.2	28.8*
CC(Oc1cccc(Cl)c1)C(=O)Nc1ccc(S(=O)(=O)N(C)C2CCN(C)CC2)cc1 (configuration not stated)	x	x	x	x	x	-5.9
Cc1ccccc1NC1=C/C(=N\S(=O)(=O)c2cccs2)c2ccccc2C1=O	73.3*	-1.8	55.4*	1.0	10.7	10.3
Cn1ccc(C(=O)Nc2sc3c(c2C(N)=O)CCCCC3)n1	14.1	38.1*	x	13.7	x	-1.0
Cc1ccc(NC(=O)CSc2nnc(C)n2-c2ccccc2)cc1	-1.8	2.1	-0.3	3.4	-2.6	-3.8
CCOc1ccc(N(CC(=O)N2CCCCCC2)S(=O)(=O)c2ccc(F)cc2)cc1	0.8	0.7	x	25.0	x	4.9
COc1ccc(N2CC(C(=O)N3CCCC(C)C3)CC2=O)cc1 (configuration not stated)	-4.6	0.3	x	x	x	4.5
COc1ccc(S(=O)(=O)N(C(=O)c2ccco2)c2cc3sc(=O)oc3c3ccccc23)cc1	20.0	6.6	-4.2	-9.7	6.0	10.1
COc1ccccc1NC(=O)NC(N)=O	-3.8	2.5	22.5	14.0	-5.9	0.1
CC(=O)Nc1ccc(NS(=O)(=O)c2c(Cl)cccc2Cl)cc1	26.6	2.8	x	19.9	6.6	2.4
O=C(COC(=O)/C=C/c1cccc(F)c1)NC(=O)NCc1ccccc1	x	x	x	x	x	-13.2
CC(C)c1ccc(NC(=O)NN2CCOCC2)cc1	-6.5	0.8	7.3	7.6	2.5	-4.6
COCCn1c(C)cc(C(=O)COC(=O)c2ccc(Cl)c(S(N)(=O)=O)c2)c1C	x	x	x	x	x	-8.2
CCN1/C(=C/C=C/c2sc3ccccc3[n+]2CC)Sc2ccccc21	x	x	x	x	x	-0.5
Cc1snc(SCC(=O)c2ccc(Cl)cc2)c1C#N	-23.6	1.0	1.0	83.9*	4.0	2.9
COC(=O)CSC1=C(C#N)C(c2ccc3c(c2)OCO3)C2=C(CCCC2=O)N1 (configuration not stated)	9.4	19.7	-1.8	66.4*	-0.8	7.4
O=S(=O)(c1ccccc1Br)N1CCC(O)(c2cccnc2)CC1	3.5	-2.4	10.3	32.8	-3.2	1.2
Cc1ccc(N=C2NC(=O)CS2)c(C)c1	-0.8	2.4	-4.9	9.7	3.2	u
CCOC(=O)c1c(C)[nH]c(N=Nc2ccccc2C)c1C	-17.7	-16.4	4.2	11.5	2.8	u
C=CCn1c(N)c(C(=O)OC(C)CC)c2nc3ccccc3nc21 (configuration not stated)	38.6	3.9	-2.7	-5.5	-1.0	x
CCOC(=O)C1CCN(C(=O)c2c(C)oc3c2C(=O)c2ccccc2C3=O)CC1	42.4	13.5	60.4*	-8.6	6.1	-1.8
CCCCNC(=S)NNC(=O)c1csc(C)c1CC	13.6	1.3	-3.2	1.0	3.9	0.4
O=C(CN1C(=O)COc2ccccc2C1=O)c1ccc2c(c1)OCCO2	-8.6	-0.1	x	29.3	x	-6.8
SMILES	UBC9 SUMO inh	PfM18AAP inh	G6PDH CS	PHOSPHO1 block	p97 inhibitor	HDAC3 inh
CCCCn1c(SCC(=O)NC(C)CC)nc2ccc(N3CCOCC3)cc2c1=O (configuration not stated)	32.7	2.8	38.3	60.5*	2.6	7.6
Cc1cccc(NC(=O)CSCC(=O)NNC(=O)c2ccoc2C)c1	0.4	-1.5	x	22.6	x	-11.8
Cc1cccc(C(=O)Oc2csc(=S)n2C(=O)c2cccc(C)c2)c1	13.8	8.9	-2.3	10.4	7.1	21.8
COc1ccc(Br)cc1C1Nc2cccc3cccc(c23)N1	21.6	33.3*	x	7.8	x	-3.5
COc1ccc(CNC(=O)c2cc3c(=O)n4ccccc4nc3n(Cc3ccco3)c2=N)cc1	x	2.3	x	x	34.9*	x
COC(=O)c1ccc2nc(-c3ccc(S(C)(=O)=O)cc3)cn2c1	23.6	-8.7	1.6	36.7	1.1	-7.4
Cc1ccccc1C(=O)N1CC(=O)Nc2ccc(F)cc2C1c1ccccc1 (configuration not stated)	17.6	-0.8	x	18.7	x	-1.0
COc1ccc(C2CC(c3ccccc3)=NN2C(=O)c2cccs2)cc1 (configuration not stated)	13.9	0.6	6.0	25.3	0.6	8.5
CCn1c(-c2cc(-c3ccc(OC(C)C)cc3)nc3ccccc23)n[nH]c1=S	30.5	-3.4	-0.7	97.4*	-0.3	-3.8
O=c1c(O)c(-c2ccc(O)cc2O)oc2cc(O)cc(O)c12	18.3	30.1*	25.0	1.1	49.2*	x
CC1=CCC(/C=N\Nc2nnc3c(n2)[nH]c2ccccc23)CC1 (configuration not stated)	4.8	35.8*	7.2	-6.6	6.0	0.5
Cc1ccc(NC(=O)c2ccc3nc(N4CCOCC4)sc3c2)c(Cl)c1	23.5	29.3*	x	15.1	x	-5.4
NS(=O)(=O)c1ccc(Nc2nc(-c3ccc(F)cc3)cs2)cc1	-7.7	6.3	1.6	19.2	8.1	4.0
CC(=O)c1cccc(NC(=O)CSc2ccc(-c3ccco3)nn2)c1	11.0	-27.4	x	41.4	x	1.5
COc1ccc(NC(=O)C2CCN(S(=O)(=O)c3cccnc3)CC2)cc1Cl	-10.3	1.3	14.4	70.4*	6.2	3.9
COc1ccc(C2(CNC(=O)Cc3ccccc3)CCCC2)cc1OC	16.5	3.3	5.1	65.2*	-1.6	-8.0
O=C(CSc1ccc(-c2ccco2)nn1)c1cccc([N+](=O)[O-])c1	73.2*	11.4	5.0	-1.5	5.6	24.0
O=c1c2ccccc2oc2nc3ccn(Cc4ccncc4)c(=O)c3cc12	68.5*	-11.9	0.9	3.8	0.4	x
Cn1c(Cc2ccccc2)n[nH]c1=S	0.7	29.6*	9.0	-22.6	4.7	-7.3
COc1ccccc1-n1c(O)c(C=NCc2ccccn2)c2ccccc2c1=O	3.0	2.7	x	3.8	14.5*	-1.0
CCCCCCCCCCC[N+](C)(C)CC/C=C1/c2ccccc2Sc2ccc(Cl)cc21	-0.2	-0.3	x	14.1	x	32.4*
CCn1c(-c2cc(-c3cc(OC)ccc3OC)nc3ccccc23)n[nH]c1=S	10.1	-21.3	1.1	90.2*	-4.5	12.9
